Screen size: about 310,000 compounds; about 14,000 (4.5%) showed an effect of 50% or more. The effect is printed as a negative number. This excerpt belongs to a sample that is enriched for strong results.
Target: human ether-à-go-go-related gene (hERG) potassium channel (human, UniProt Q12809)
Test: primary screen, population patch clamp on CHO cells stably expressing hERG; higher = less effect of the substance
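Further: peak tail current of the secondary pulse compared with the same well before compound.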

human ether-à-go-go-related gene (hERG) potassium channel, sequence (Q12809 whole entry, looked up): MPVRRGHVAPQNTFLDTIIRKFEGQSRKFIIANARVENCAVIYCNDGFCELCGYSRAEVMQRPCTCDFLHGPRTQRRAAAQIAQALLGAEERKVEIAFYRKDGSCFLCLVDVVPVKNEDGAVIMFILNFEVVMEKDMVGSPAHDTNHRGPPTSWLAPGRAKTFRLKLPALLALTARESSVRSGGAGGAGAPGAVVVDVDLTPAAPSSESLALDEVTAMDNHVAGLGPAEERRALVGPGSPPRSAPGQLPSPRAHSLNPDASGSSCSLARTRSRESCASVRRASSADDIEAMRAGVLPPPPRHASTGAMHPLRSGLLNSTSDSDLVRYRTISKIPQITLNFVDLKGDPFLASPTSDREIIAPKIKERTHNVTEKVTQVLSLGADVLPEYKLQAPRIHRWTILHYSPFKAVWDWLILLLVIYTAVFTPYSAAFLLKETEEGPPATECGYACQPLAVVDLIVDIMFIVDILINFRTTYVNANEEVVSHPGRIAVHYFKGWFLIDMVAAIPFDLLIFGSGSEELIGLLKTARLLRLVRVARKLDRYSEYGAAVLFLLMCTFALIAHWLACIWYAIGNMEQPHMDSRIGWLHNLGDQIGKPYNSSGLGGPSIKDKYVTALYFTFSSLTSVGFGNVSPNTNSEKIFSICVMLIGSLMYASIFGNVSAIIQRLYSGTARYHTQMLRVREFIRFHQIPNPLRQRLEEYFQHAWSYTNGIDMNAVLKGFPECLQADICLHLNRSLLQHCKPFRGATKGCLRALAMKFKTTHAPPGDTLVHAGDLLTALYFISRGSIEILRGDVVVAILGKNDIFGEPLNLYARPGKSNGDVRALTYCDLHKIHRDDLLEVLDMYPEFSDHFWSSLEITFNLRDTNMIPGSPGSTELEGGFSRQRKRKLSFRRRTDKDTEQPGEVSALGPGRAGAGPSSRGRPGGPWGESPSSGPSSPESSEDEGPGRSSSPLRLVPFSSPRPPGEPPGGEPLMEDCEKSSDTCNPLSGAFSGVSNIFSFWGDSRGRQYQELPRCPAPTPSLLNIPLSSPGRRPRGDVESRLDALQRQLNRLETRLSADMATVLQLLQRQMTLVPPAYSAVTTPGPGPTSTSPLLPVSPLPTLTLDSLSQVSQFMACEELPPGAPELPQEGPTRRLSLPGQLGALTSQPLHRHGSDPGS

SMILES | hERG current change (%, negative = inhibition) at 10uM [%]
CCOc1ccc(-c2nnc(N3CCCCC3)c3ccccc23)cc1 | -6.17
Cc1cc2cccc(C)c2nc1SCC(=O)NNC(=O)c1ccco1 | 3.66
Cc1c(C(C)(C)O)[nH]c2ccc(C#N)cc12 | 26.4
COC(=O)C1C(O)=C(C(C)=N)C(=O)CC1(C)C (centres unmarked) | 22.9
C=CCNC(=S)NNC(=O)c1ccncc1 | 1.85
Cn1c(SCC(=O)NCc2ccc3c(c2)OCO3)nnc1-c1cccs1 | -17.1
CN(Cc1ccc(F)cc1)C(=O)c1sccc1-c1ccccc1 | 0.217
O=C(c1cnn2ccccc12)N1CCc2ccccc21 | 0.772
N#CCN1C(=O)NC2(CCCc3sccc32)C1=O (centres unmarked) | 11.1
CCN(CC)S(=O)(=O)c1ccc(Oc2ccccc2)cc1 | -20.7
Cc1[nH]c2ccccc2c1C1(O)C(=O)N(C(C)C)c2ccccc21 (centres unmarked) | 16.7
O=C(O)c1ccc(N/N=C/C2=C(N3CCOCC3)C(=C\c3ccccc3)/CC2)cc1 | 7.96
COc1ccc(CNC(=S)Nc2ccc3nc(N4CCN(C)CC4)cc(C)c3c2)cc1 | -51.1
NC(=O)N/N=C/c1ccc(-c2cccc(C(F)(F)F)c2)o1 | -4.87
CC(=NCCCn1ccnc1)c1c(O)n(C)c(=O)n(C)c1=O | -9.42
Cc1ccccc1Nc1nc(N)nc(CN2CCN(c3ccccn3)CC2)n1 | -66.6
c1ccc(-c2csc3ncnc(N4CCc5ccccc5C4)c23)cc1 | -1.81
O=C1C=C(c2ccc(F)cc2OCc2ccccc2)C[C@@H](c2ccc(Cl)cc2)C1 | 6.91
COc1ccc(Nc2cc(C)nc3ccc(OC)cc23)cc1 | -52.3
Brc1cccc(OCCCN2CCCCCC2)c1.O=C(O)C(=O)O | -70
COc1ccccc1CN(C)C(=O)c1ccc(S(=O)(=O)NCc2ccco2)cc1 | -14.9
CCOc1ccc(N(CC)C(=O)CCS(=O)(=O)c2cccc3nonc23)cc1 | -4.92

SMILES | hERG current change (%, negative = inhibition) at 10uM [%]
Cn1c(=O)n(CCc2ccccc2)c(=O)c2c1nc1n2CCCN1c1ccccc1 | -20.7
C=CCNC(=O)c1cc(-c2ccccc2O)on1 | 8.16
COc1ccccc1N1CCN(Cc2ccc(Br)cc2)CC1.O=C(O)C(=O)O | -70.3
Cc1[nH]c(C)c(S(=O)(=O)N2CCCCC2)c1C(=O)N1CCCCC1 | 4.27
CCOc1cc(C(=S)N2CCOCC2)ccc1OS(=O)(=O)c1ccccc1 | -10
Cc1nc2c(c(=O)n1CCC1=CCCCC1)c1nc3ccccc3nc1n2/N=C/c1ccco1 | -22
COc1cccc(NC(=O)[C@@H]2CCCN2S(=O)(=O)c2cccc3cccnc23)c1 | -5.87
Cc1nn2c(NCc3cccnc3)c3c(nc2c1-c1ccccc1)CCC3 | -34.2
O=C(CCNc1cc(Cl)cc(Cl)c1)c1ccco1 | -4.77
CCN(CC)CCOC(=O)c1ccc2c(c1)OCCO2.Cl | -11.4
CN(C)CCCNc1ccc(-c2cc(Nc3cccc(Cl)c3)ncn2)cn1 | -58.4
CCc1ccc(NC(=O)NCCN2CCc3ccccc3C2)cc1 | -54.7
CC(C)N1CCN(Cc2ccc(Sc3nncn3C)o2)CC1CCO (centres unmarked) | 22.9
O=C(NCc1ccc(Cl)cc1)C1CCN(S(=O)(=O)c2ccccc2)CC1 | 13
CN(c1ccc(OCC(=O)N2CCN(C/C=C/c3ccccc3)CC2)cc1)S(=O)(=O)c1cccs1.Cl | -30.6
COc1ccc(CCNCc2c(OC)ccc3ccccc23)cc1OC.Cl | -44.6
NS(=O)(=O)c1ccc(CCNS(=O)(=O)c2cccc(C(=O)O)c2)cc1 | 15.9
CN1CCN(C(=O)c2cc3c(s2)-c2ccccc2S(=O)(=O)C3)CC1 | 4.14
CC(NC(=O)COc1ccccc1)C(c1ccccc1)N1CCN(C)CC1 (centres unmarked) | -9.29
CCOC(=O)c1c(CS(=O)(=O)c2ccccc2)n(C)c2cc(Br)c(O)c(CN(C)C)c12 | -50.4
COc1ccc(/C=N/NC(=O)c2ccccc2O)cc1CN1CCOCC1 | -12.8
O=C(NCCCn1ccnc1)c1ccc(Br)c(S(=O)(=O)N2CCOCC2)c1 | -7.41
